Test results from PubChem BioAssay.

These molecules were tested against Follistatin-related protein 3 (Homo sapiens) (UniProt O95633) (assay: FSTL3 binders on small-molecule microarrays, primary screen, biochemical, small-molecule microarray, 635 nm fluorescence (AID 1105;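 note: score merges emission near 667 nm and signal to noise per printed spot across three slides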)). Conditions: FSTL3 binding, higher = more signal.
Chain of Follistatin-related protein 3 (Homo sapiens) (O95633 whole entry, looked up): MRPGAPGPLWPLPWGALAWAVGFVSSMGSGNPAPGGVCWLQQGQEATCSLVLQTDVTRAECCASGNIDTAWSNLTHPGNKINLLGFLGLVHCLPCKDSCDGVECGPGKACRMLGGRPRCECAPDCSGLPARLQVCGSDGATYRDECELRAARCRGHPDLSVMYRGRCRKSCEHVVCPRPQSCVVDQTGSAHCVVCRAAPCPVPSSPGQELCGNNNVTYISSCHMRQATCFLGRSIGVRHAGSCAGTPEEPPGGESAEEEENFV

Compound	composite z-score
COC(=O)[C@@]1(Cc2ccc(OC)cc2)[C@H]2c3cc(C(=O)N4CCCC4)n(Cc4cccc5ccccc45)c3C[C@H]2CN1C(=O)c1ccccc1	0.293
COc1ccc([Si](C)(C)[C@H]2[C@H](CC(=O)N(CCO)Cc3ccccc3)O[C@@]3(C(=O)N(Cc4cccc(N5CCOC5=O)c4)c4ccccc43)[C@@H]2C)cc1	0.324
Cc1cc(C)c(C(O)C2C=CC3C(=O)N(c4ccccc4)C(=O)C3N2Nc2ccc(C(C)C)cc2)c(C)c1 (configuration not stated)	0.818
C=C(/C(=C/C[C@@H](OC(C)=O)c1cccc(OCCO)c1)c1cc(C(=O)OC)ccc1OC)C(C)C	0.533
O=C1O[C@H](c2ccccc2)[C@H](c2ccccc2)N2[C@H]1[C@@H](C(=O)Nc1nc3ccccc3s1)[C@]1(C(=O)Nc3ccc(C#CC4(O)CCCCCC4)cc31)[C@H]2c1ccccc1OCCO	1.32
CN1C(=O)C2C=CC(C(O)C#Cc3ccccc3)N(Nc3ccccc3)C2C1=O (configuration not stated)	1.42
C=CC[C@@]1(C(=O)N2CCOCC2)N=C(c2ccc(OCCCO)cc2)O[C@@H]1c1ccccc1CN=[N+]=[N-]	1.05
COc1cc(OC)c(C(O)C2C=CC3C(=O)N(C)C(=O)C3N2NC(=O)OC(C)(C)C)cc1Br (configuration not stated)	1.41
CC(C)(C)OC(=O)CC[C@]1(C(=O)NCc2ccccc2)N=C(c2ccc(OCCCO)cc2)O[C@H]1c1ccccc1CN=[N+]=[N-]	1.37
CCCCCCc1nc(C2CC2)cc2c1[Si](C(C)C)(C(C)C)O[C@H]2c1ccccc1	0.274
COc1ccc(NC(=O)O[C@H]2[C@H](OC(=O)Nc3ccccc3)[C@H](OC(=O)Nc3ccccc3)[C@@H](OC)O[C@@H]2CO)cc1	0.806
COc1ccc([Si](C)(C)[C@@H]2[C@@H](CCO)O[C@]3(C(=O)N(Cc4ccc(N5CCCCC5=O)cc4)c4ccccc43)[C@H]2C)cc1	0.87
COC(=O)c1cn(C[C@@H](Cc2ccccc2)NC(=O)N[C@H](CO)CCc2oc(C(C)=O)c(C(=O)OC)c2C(=O)OC)nn1	1.4
C=C(CCCC)/C(=C/C[C@@H](OC(=O)c1ccncc1)c1ccccc1OCCO)c1cnc2ccccc2c1	1.33
O=C1NC(=O)C2C1C=CC(C(O)c1ccco1)N2Nc1ccccn1 (configuration not stated)	-0.374
C=CCC(OC(C)=O)[C@@H]1[C@@H](N(Cc2cc3ccccc3o2)C(=O)c2ccc(C)cc2)c2cc(OCCCO)ccc2N1C(=O)Cc1ccc(OC)cc1 (some centres not stated)	0.087
C=CCC(OC(C)=O)[C@@H]1[C@@H](N(Cc2ccc(-c3cccc(C(F)(F)F)c3)o2)C(=O)c2ccc(-c3ccccc3)cc2)c2cc(OCCCO)ccc2N1C(=O)c1ccc2ccccc2n1 (some centres not stated)	0.472
CN1C(=O)C2C=CC(C(O)c3cccc(O)c3)N(Nc3ccccc3)C2C1=O (configuration not stated)	-0.0255
CN1C(=O)C2C=CC(C(O)COCc3ccccc3)N(N(c3ccccc3)c3ccccc3)C2C1=O (configuration not stated)	0.127
COCCCNC(=O)[C@]1(CCS(=O)(=O)c2ccccc2)N=C(c2ccc(OCCCO)cc2)O[C@@H]1c1ccccc1N=[N+]=[N-]	0.735
O=C1C2C=CC(C(O)c3ccccc3)N(Nc3ccccc3F)C2C(=O)N1c1ccccc1 (configuration not stated)	0.341
CCOC(=O)c1ccc(NC(=O)O[C@H]2[C@H](OC(=O)Nc3ccc4c(c3)OCO4)[C@@H](OC(=O)Nc3ccc4c(c3)OCO4)[C@@H](OC)O[C@@H]2CO)cc1	1.49
COc1ccc([Si](C)(C)[C@@H]2[C@@H](CC(=O)N3Cc4ccccc4C[C@H]3CO)O[C@]3(C(=O)N(C)c4ccccc43)[C@H]2C)cc1	1.48
O=C(NCC(F)(F)F)[C@@H]1c2ccccc2C(=O)N(Cc2ccccc2C(F)(F)F)[C@H]1c1ccc(CO)cc1	-0.604
OCC1CC(c2ccccc2)=NO1 (configuration not stated)	-0.0588
C=CCNC(=O)[C@@H]1[C@H]2C(=O)O[C@H](c3ccccc3)[C@H](c3ccccc3)N2[C@H](c2ccc(O)cc2)[C@@]12C(=O)N(C(=O)OCCOC)c1ccc(C#CC3(O)CCCCCC3)cc12	-1.45

What follows are molecules tested against Dickkopf-related protein 1 (Homo sapiens) (UniProt O94907) (assay: DKK1 binders on small-molecule microarrays, primary screen, biochemical, small-molecule microarray, 635 nm fluorescence scan (AID 1106;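 note: score merges emission near 667 nm with signal to noise over three replicate slides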)). Conditions: DKK1 binding, higher = more signal.
Chain of Dickkopf-related protein 1 (Homo sapiens) (O94907 whole entry, looked up): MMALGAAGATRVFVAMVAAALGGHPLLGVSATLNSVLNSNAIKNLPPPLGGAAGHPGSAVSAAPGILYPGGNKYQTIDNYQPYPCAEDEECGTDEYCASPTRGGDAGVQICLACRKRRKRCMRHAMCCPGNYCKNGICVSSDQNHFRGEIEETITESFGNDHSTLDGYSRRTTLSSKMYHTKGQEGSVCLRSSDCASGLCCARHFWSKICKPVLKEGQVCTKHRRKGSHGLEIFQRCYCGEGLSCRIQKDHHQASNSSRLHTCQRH

Compound	composite z-score
NC(=O)NCC#Cc1ccc2c(c1)[C@]1(C(=O)N2)[C@H](C(=O)O)[C@H]2C(=O)O[C@H](c3ccccc3)[C@H](c3ccccc3)N2[C@@H]1c1ccc(OCCO)cc1	0.158
[N-]=[N+]=Nc1ccccc1C[C@]1(C(=O)N2CCOCC2)N=C(c2ccc(OCCCO)cc2)O[C@H]1c1ccccc1	1.93
COc1ccc(C#Cc2ccc3c(c2)[C@]2(C(=O)N3)[C@H](c3ccc(O)cc3)N3[C@H](c4ccccc4)[C@H](c4ccccc4)OC(=O)[C@H]3[C@@H]2C(=O)O)cc1	-0.474
O=C1O[C@@H](c2ccccc2)[C@@H](c2ccccc2)N2[C@@H](c3ccc(OCCO)cc3)[C@]3(C(=O)Nc4ccccc43)[C@@H](C(=O)O)[C@H]12	-0.32
C=C(/C(=C/C[C@H](OC(C)=O)c1cccc(OCCO)c1)c1cnc2ccccc2c1)C(C)C	0.783
COc1ccc([Si](C)(C)[C@H]2[C@H](CCn3cc([C@H](O)c4ccccc4)nn3)O[C@@]3(C(=O)N(Cc4ccc(N5C(=O)c6cccc7cccc5c67)cc4)c4ccccc43)[C@@H]2C)cc1	-0.858
CCC(CC)C(O)C1C=CC2C(=O)N(c3ccccc3)C(=O)C2N1Nc1ccc(C(C)C)cc1 (configuration not stated)	-0.0563
COC1OC[C@]2(C)[C@H]3C4=C(CN2C(=O)OC(C)(C)C)[C@H](C)C(CO)C(CO)C4CC[C@@H]13 (some centres not stated)	-0.362
COC(=O)[C@@]1(Cc2ccccc2N=[N+]=[N-])N=C(c2ccc(OCCCO)cc2)O[C@H]1c1ccccc1N=[N+]=[N-]	0.0345
CC1CC/C=C\[C@H]2OC34C=CCN(C(C)C)C(=O)[C@H]3N(CCCCCCO)C(=O)[C@@H]4C2C(=O)O1 (some centres not stated)	-1.24
COC(=O)[C@@]1(Cc2ccc(OC)cc2)[C@H]2c3cc(C(=O)N4CCCC4)n(Cc4cccc5ccccc45)c3C[C@H]2CN1C(=O)c1ccccc1	-0.724
COc1ccc([Si](C)(C)[C@H]2[C@H](CC(=O)N(CCO)Cc3ccccc3)O[C@@]3(C(=O)N(Cc4cccc(N5CCOC5=O)c4)c4ccccc43)[C@@H]2C)cc1	0.179
Cc1cc(C)c(C(O)C2C=CC3C(=O)N(c4ccccc4)C(=O)C3N2Nc2ccc(C(C)C)cc2)c(C)c1 (configuration not stated)	-0.0403
C=C(/C(=C/C[C@@H](OC(C)=O)c1cccc(OCCO)c1)c1cc(C(=O)OC)ccc1OC)C(C)C	-0.35
O=C1O[C@H](c2ccccc2)[C@H](c2ccccc2)N2[C@H]1[C@@H](C(=O)Nc1nc3ccccc3s1)[C@]1(C(=O)Nc3ccc(C#CC4(O)CCCCCC4)cc31)[C@H]2c1ccccc1OCCO	0.452
CN1C(=O)C2C=CC(C(O)C#Cc3ccccc3)N(Nc3ccccc3)C2C1=O (configuration not stated)	-0.184
C=CC[C@@]1(C(=O)N2CCOCC2)N=C(c2ccc(OCCCO)cc2)O[C@@H]1c1ccccc1CN=[N+]=[N-]	0.472
COc1cc(OC)c(C(O)C2C=CC3C(=O)N(C)C(=O)C3N2NC(=O)OC(C)(C)C)cc1Br (configuration not stated)	0.057

Compound	composite z-score
CC(C)(C)OC(=O)CC[C@]1(C(=O)NCc2ccccc2)N=C(c2ccc(OCCCO)cc2)O[C@H]1c1ccccc1CN=[N+]=[N-]	0.133
CCCCCCc1nc(C2CC2)cc2c1[Si](C(C)C)(C(C)C)O[C@H]2c1ccccc1	0.546
COc1ccc(NC(=O)O[C@H]2[C@H](OC(=O)Nc3ccccc3)[C@H](OC(=O)Nc3ccccc3)[C@@H](OC)O[C@@H]2CO)cc1	0.426
COc1ccc([Si](C)(C)[C@@H]2[C@@H](CCO)O[C@]3(C(=O)N(Cc4ccc(N5CCCCC5=O)cc4)c4ccccc43)[C@H]2C)cc1	0.562
COC(=O)c1cn(C[C@@H](Cc2ccccc2)NC(=O)N[C@H](CO)CCc2oc(C(C)=O)c(C(=O)OC)c2C(=O)OC)nn1	0.894
C=C(CCCC)/C(=C/C[C@@H](OC(=O)c1ccncc1)c1ccccc1OCCO)c1cnc2ccccc2c1	0.736
O=C1NC(=O)C2C1C=CC(C(O)c1ccco1)N2Nc1ccccn1 (configuration not stated)	-0.172
C=CCC(OC(C)=O)[C@@H]1[C@@H](N(Cc2cc3ccccc3o2)C(=O)c2ccc(C)cc2)c2cc(OCCCO)ccc2N1C(=O)Cc1ccc(OC)cc1 (some centres not stated)	0.0807
C=CCC(OC(C)=O)[C@@H]1[C@@H](N(Cc2ccc(-c3cccc(C(F)(F)F)c3)o2)C(=O)c2ccc(-c3ccccc3)cc2)c2cc(OCCCO)ccc2N1C(=O)c1ccc2ccccc2n1 (some centres not stated)	-0.0126
CN1C(=O)C2C=CC(C(O)c3cccc(O)c3)N(Nc3ccccc3)C2C1=O (configuration not stated)	-0.208
CN1C(=O)C2C=CC(C(O)COCc3ccccc3)N(N(c3ccccc3)c3ccccc3)C2C1=O (configuration not stated)	-0.674
COCCCNC(=O)[C@]1(CCS(=O)(=O)c2ccccc2)N=C(c2ccc(OCCCO)cc2)O[C@@H]1c1ccccc1N=[N+]=[N-]	-0.262
O=C1C2C=CC(C(O)c3ccccc3)N(Nc3ccccc3F)C2C(=O)N1c1ccccc1 (configuration not stated)	0.0646
CCOC(=O)c1ccc(NC(=O)O[C@H]2[C@H](OC(=O)Nc3ccc4c(c3)OCO4)[C@@H](OC(=O)Nc3ccc4c(c3)OCO4)[C@@H](OC)O[C@@H]2CO)cc1	0.624
COc1ccc([Si](C)(C)[C@@H]2[C@@H](CC(=O)N3Cc4ccccc4C[C@H]3CO)O[C@]3(C(=O)N(C)c4ccccc43)[C@H]2C)cc1	0.874
O=C(NCC(F)(F)F)[C@@H]1c2ccccc2C(=O)N(Cc2ccccc2C(F)(F)F)[C@H]1c1ccc(CO)cc1	-0.377
OCC1CC(c2ccccc2)=NO1 (configuration not stated)	0.473
C=CCNC(=O)[C@@H]1[C@H]2C(=O)O[C@H](c3ccccc3)[C@H](c3ccccc3)N2[C@H](c2ccc(O)cc2)[C@@]12C(=O)N(C(=O)OCCOC)c1ccc(C#CC3(O)CCCCCC3)cc12	-1.82
